Screening data (PubChem BioAssay)
Hits are enriched below; roughly 3.3% of the tested compounds scored in any of these assays.
ERa SRC1 pot – enhancers of ERα–SRC-1 coactivator binding, primary screen, biochemical, TR-FRET, ERα LBD, low estradiol; TR-FRET ERalpha-LBD/SRC-Cy5 coactivator binding, 2 h; 100 = basal binding, no effect; 1.3% of 86,000 active; coactivator binding (% of control), % at 25.6 µM; AID 639, 2007; in the data active means activity above about 200%;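 further: binding measured in presence of low estradiol as agonist stimulus; 0% = peptide alone without receptor and 100% = receptor with peptide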
Target sequence (P03372 whole entry, looked up, the tested form may be a part): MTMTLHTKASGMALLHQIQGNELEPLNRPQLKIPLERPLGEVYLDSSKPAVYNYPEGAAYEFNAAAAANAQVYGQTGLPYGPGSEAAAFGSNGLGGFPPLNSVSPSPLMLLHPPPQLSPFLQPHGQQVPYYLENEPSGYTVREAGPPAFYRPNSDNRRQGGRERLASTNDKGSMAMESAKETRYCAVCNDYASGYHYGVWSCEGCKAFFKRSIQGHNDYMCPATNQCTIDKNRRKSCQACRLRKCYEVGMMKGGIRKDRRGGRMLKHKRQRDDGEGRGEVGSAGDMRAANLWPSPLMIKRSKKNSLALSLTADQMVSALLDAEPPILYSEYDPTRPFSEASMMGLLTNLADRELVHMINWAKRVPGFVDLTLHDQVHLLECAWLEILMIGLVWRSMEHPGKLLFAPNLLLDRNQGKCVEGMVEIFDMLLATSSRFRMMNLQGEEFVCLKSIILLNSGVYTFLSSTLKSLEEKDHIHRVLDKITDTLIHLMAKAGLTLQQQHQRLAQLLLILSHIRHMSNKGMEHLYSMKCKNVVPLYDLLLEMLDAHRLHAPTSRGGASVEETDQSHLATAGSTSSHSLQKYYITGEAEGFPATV
Smad3 FoxH1 inh – Smad3/FoxH1 peptide binding inhibitors, primary screen, biochemical, TR-FRET. Mothers against decapentaplegic homolog 3 (Homo sapiens), P84022. TR-FRET Smad3/Dy647-FoxH1 peptide binding, europium anti-His. inhibition, % at 25 µM. 0.29% of 88,000 active. AID 630, 2007;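 active means compounds that reduce the energy-transfer binding signal between the protein and its labelled peptide by more than half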;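 further: 0% = Smad3 plus labelled peptide maximal FRET and 100% = peptide-only background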
ERb SRC1 inh – inhibitors of ERβ-SRC1 coactivator interaction, primary screen, biochemical, TR-FRET, ERβ LBD, SRC-1 peptide. Estrogen receptor beta (Homo sapiens), Q92731. TR-FRET ER-beta LBD / SRC1-Cy5 peptide binding; receptor agonist-loaded with 1 µM estradiol. inhibition, % at 25.6 µM. 1.3% of 86,000 active. AID 633, 2007;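 active means compounds whose percent inhibition of the receptor-coactivator binding signal exceeds about 50% in the single-dose screen, limit read from the data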;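 further: 0% = receptor plus peptide wells without compound and 100% = peptide-only wells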
PLK1 PBD inh – Plk1 polo box domain binding inhibitors, primary screen, biochemical, fluorescence polarization; Plk1 PBD phosphopeptide binding; inhibition, %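 (tested at about 20 µM)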; 0.13% of 97,000 active; AID 693, 2007; in the data active means inhibition above about 34%, passing the limit was not always enough
ERa coact inh – ERα–SRC-1 coactivator interaction inhibitors, primary screen, biochemical, TR-FRET, ERα LBD, estradiol-bound; Estrogen receptor (Homo sapiens), P03372; TR-FRET ER-alpha LBD / SRC-1 peptide; inhibition, % at 25.6 µM; 1.7% of 86,000 active; in the data active means inhibition above about 50%;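 further: 0% = receptor plus peptide control and 100% = peptide only without receptor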
PLK1 inh – human PLK1 kinase inhibitors, primary screen, biochemical, TR-FRET | Serine/threonine-protein kinase PLK1 (Homo sapiens), P53350 | recombinant PLK1 kinase, TR-FRET peptide phosphorylation | inhibition, % at 10 µM | 0.53% of 97,000 active;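 active means inhibition of 50% or more in the single-concentration screen; inactive means inhibition below 50%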;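 further: 0% = DMSO max control and 100% = H-89 dihydrochloride min control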
* marks the source's active call; other numbers are inactive results; nt = no result given; [ ] = dose if it differs, or a comment.

SMILES	ERa SRC1 pot	Smad3 FoxH1 inh	ERb SRC1 inh	PLK1 PBD inh	ERa coact inh	PLK1 inh
O=C(CSc1nnnn1-c1cccc(F)c1)Nc1nc2ccccc2s1	298*	3	17	-9	55*[fluorescence artefact?]	-16
Cc1ccc(-n2c(O)c(C=Nc3ccc4c(c3)OCO4)c3ccccc3c2=O)cc1C	nt	nt	nt	2	nt	-9
O=C(Nc1cccc2cccc(NC(=O)c3ccco3)c12)c1ccco1	62	11	52*	5	22	-16
Cn1ncc2c(Cl)ncnc21	nt	-1	nt	nt	nt	nt
Brc1ccc2[nH]c3c(N4CCc5ccccc5C4)ncnc3c2c1	495*[fluorescence artefact?]	7	3	3	13	-1
c1ccc(C(CCN2CC3CCC(CC3)C2)c2ccccc2)cc1	nt	-3	nt	nt	nt	nt
O=c1c2c3nc4ccccc4nc3n(/N=C/c3ccco3)c2ncn1CCC1=CCCCC1	85	12	40	nt	66*[fluorescence artefact?]	nt
CC(C)(C)Nc1cccccc1=O	102	1	9	-17	-4	0
O=C(CCSc1nnc2scc(-c3ccccc3)n12)Nc1nc(-c2ccccc2)ns1	186	-1	6	-8	1	-12
CCN(CC)CC[n+]1ccc2c(C)c3[nH]c4ccc(O)cc4c3c(C)c2c1	nt	68*	nt	nt	nt	nt
CC(=O)N(C(C)=O)c1c(C#N)c(C)n(-c2ccccc2)c1C(=O)c1ccccc1	94	-5	-5	-5	68*	-19
NC(=O)C1(N2CCCCC2)CCN(c2nc(-c3ccc(Br)cc3)cs2)CC1	108	-5	24	11	71*	-10
CN(C)c1ccc(P(=O)(OCc2ccccc2)C(O)c2cccnc2)cc1 (stereo not given)	115	-1	5	4	19	4
O=C(Nc1ccc2nn(-c3ccccc3)nc2c1)c1ccc(Br)o1	207*	-7	39	nt	56*	nt
O=S(=O)(NCc1ccccc1)c1cccc2cccnc12	104	20	6	-16	-11	-17
O=C(NCCN1CCCCCC1)c1ccc(N2CCCC2=O)cc1	155	-3	22	3	55*[fluorescence artefact?]	-4
CCCSc1nc(SCC(=O)NCc2ccccc2)c2c3c(sc2n1)COC(C)(C)C3	294*[fluorescence artefact?]	-56	10	-19	2	-22
CCCCn1c(SCC(=O)NC(=O)NCc2ccco2)nc2cc(S(N)(=O)=O)ccc21	80	-7	43	6	58*[fluorescence artefact?]	7
CCCCCCn1c(SCC(=O)OC)nc2c1c(=O)[nH]c(=O)n2C	78	-1	0	nt	0	nt
C[C@H]1CC(C)(C)C[C@@](OCCN2CCCCC2)(c2ccccc2)C1	nt	5	nt	nt	nt	nt
CCOC(=O)c1c(C)[nH]c(C(=O)COC(=O)c2ccc(F)c(S(=O)(=O)N3CCOCC3)c2)c1C	148	4	15	19	12	-8
Cc1ccc2nc(N3CCN(S(=O)(=O)c4ccc5c(c4)OCCO5)CC3)c(C#N)cc2c1	258*[fluorescence artefact?]	-4	56*[fluorescence artefact?]	-21	49	-12
CNc1cccccc1=S	11	13	-7	21	96*[fluorescence artefact?]	-14
Cc1ccc(N(Cc2ccccc2)Cc2ccccc2)cc1	nt	6	nt	nt	nt	nt
COc1ccc(C2SCCN2S(=O)(=O)c2ccc(F)cc2)cc1OC (stereo not given)	107	4	2	-4	3	0
SMILES	ERa SRC1 pot	Smad3 FoxH1 inh	ERb SRC1 inh	PLK1 PBD inh	ERa coact inh	PLK1 inh
COc1ccccc1NC(=O)CSc1nnnn1C	121	-15	0	-10	-5	-1
Cc1cc(N2C(=O)C(=O)/C(=C(/O)c3ccccc3)C2c2cccs2)no1 (stereo not given)	110	7	7	15	-4	-4
O=C(Nc1cccc(-c2cnc3ccccc3n2)c1)c1cccc(NC(=O)c2ccco2)c1	244*[fluorescence artefact?]	10	35	15	59*	-13
O=C(Nc1ccc(-c2nc3ccc(NC(=O)c4cccs4)cc3[nH]2)cc1)c1cccs1	108	54*[fluorescence artefact?]	55*	-11	91*[fluorescence artefact?]	-10
O=c1c2ccccc2c2ccccc2c(=O)n1-c1cc2c3ccccc3ccc2c2ccccc12	nt	86*	nt	nt	nt	nt
C[C@]12CC[C@H]3C(=CCc4cc(O)ccc43)[C@@H]1CCC2=O	206*	-1	13	nt	16	nt
C/C(=C/C(=O)NCc1ccccc1)C(=O)O	nt	nt	nt	-14	nt	-9
CCOC(=O)Cn1c(=O)oc2cc(S(=O)(=O)N3CCC(N4CCCCC4)CC3)ccc21	107	5	-9	-16	-1	-8
CCOC(=O)c1cnc(Nc2nc3ccccc3o2)nc1CSc1ncccn1	212*[fluorescence artefact?]	-6	3	-22	55*	-8
O=C(O)c1cccc(OCCO)c1	nt	-1	nt	nt	nt	nt
COc1ccc(-c2nc(CS(=O)CC(=O)NCc3ccc(Cl)cc3)c(C)o2)cc1 (stereo not given)	87	-22	7	-1	-6	70*
O=C(NCCO)c1ccc2nc(-c3ccco3)c(-c3ccco3)nc2c1	16	16	87*[fluorescence artefact?]	16	64*	35
COc1ccc(OC)c(-n2c(SCC(N)=O)nnc2-c2c[nH]c3ccccc23)c1	87	-4	-12	20	6	70*
NC(=O)C1CCN(C(=O)Nc2ccccc2)CC1	109	6	-24	-17	-39	-9
CC1=C(C(=O)OCc2ccccc2)C(c2cccnc2)n2ncnc2N1 (stereo not given)	119	4	0	-15	6	36
Clc1cccc(Cl)c1/C=N\Nc1nccs1	nt	nt	nt	-8	nt	-4
CCCCc1nc2n[nH]c(N)c2c2c1CCCC2	126	-2	-5	-25	-2	58*
O=C(O)c1ccc(CNCc2ccccc2)cc1	nt	-9	nt	nt	nt	nt
O=C(Nc1ccccc1N1CCOCC1)c1cc(-c2ccco2)nc2ccccc12	40	14	79*	-13	87*[fluorescence artefact?]	1
[O-][N+](CCO)(CCO)c1ncnc2nc[nH]c12	nt	-13	nt	nt	nt	nt
N=C(N)c1ccc(N=Nc2c(O)ccc3c2[nH]c2ccccc23)cc1	nt	102*	nt	nt	nt	nt
Cn1cc(C(=O)NC2CCCCCC2)c(=O)c2cc(S(=O)(=O)N3CCCC3)ccc21	232*[fluorescence artefact?]	5	5	nt	65*	nt
CCn1c(=O)cc(OCC(=O)Nc2ccc(C)cn2)c2ccccc21	81	7	-2	-26	1	6
Clc1ccc(-c2nnc3sc(-c4ccc(Br)o4)nn23)c(Cl)c1	nt	nt	nt	-4	nt	-11
